GAA850 FXN act: frataxin GAA850 promoter activation; activation, % at 6 µM; actives 0.56% (n = 360,000); AID 540364; HEK293 lucGAA850 FXN promoter luciferase reporter, 24 h; percent of 10 µM SAHA response;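 active means activation above the average of all compounds screened plus 3 SD, cutoff fixed separately per campaign, cut at about 7.5% in these data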;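 further: 0% = DMSO wells and 100% = 10 µM SAHA wells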
AHR activator: human AHR activation; P35869; AHR-responsive luciferase reporter cells, luminescence; activation, % at 5 µM; actives 2.5% (n = 320,000); AID 2796; in the data active means activation above about 47%;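 further: 0% = vehicle wells and 100% = reference agonist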
Target sequence (P35869 whole entry, looked up): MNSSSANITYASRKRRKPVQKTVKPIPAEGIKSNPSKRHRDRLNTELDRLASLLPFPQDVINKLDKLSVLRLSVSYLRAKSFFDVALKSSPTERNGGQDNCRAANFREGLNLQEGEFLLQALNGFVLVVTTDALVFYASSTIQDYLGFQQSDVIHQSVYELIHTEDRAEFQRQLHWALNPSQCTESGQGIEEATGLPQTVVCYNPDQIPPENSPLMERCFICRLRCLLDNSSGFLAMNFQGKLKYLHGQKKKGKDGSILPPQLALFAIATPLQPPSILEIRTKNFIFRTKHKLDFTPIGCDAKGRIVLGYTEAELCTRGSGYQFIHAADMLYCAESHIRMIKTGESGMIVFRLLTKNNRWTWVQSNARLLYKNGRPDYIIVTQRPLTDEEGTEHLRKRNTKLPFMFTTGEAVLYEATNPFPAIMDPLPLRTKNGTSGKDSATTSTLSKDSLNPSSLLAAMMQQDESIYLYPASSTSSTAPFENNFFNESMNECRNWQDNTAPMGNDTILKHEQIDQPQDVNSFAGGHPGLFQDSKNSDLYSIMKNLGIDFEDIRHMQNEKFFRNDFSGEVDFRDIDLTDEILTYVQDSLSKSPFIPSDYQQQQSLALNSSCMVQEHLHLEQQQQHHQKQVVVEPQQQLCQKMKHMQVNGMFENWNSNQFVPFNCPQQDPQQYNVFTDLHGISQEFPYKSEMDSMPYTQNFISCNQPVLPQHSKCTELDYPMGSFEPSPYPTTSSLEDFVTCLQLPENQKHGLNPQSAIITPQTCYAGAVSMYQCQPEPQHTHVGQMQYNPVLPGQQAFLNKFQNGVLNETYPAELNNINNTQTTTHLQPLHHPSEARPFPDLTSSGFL
HSF1 inhib: HSF1 inhibition; NIH3T3-HGL HSE-luciferase, MG132-induced, luminescence 8 h; stronger effect = lower value; activity change, negative = inhibition, % at 7.5 µM (by protocol); actives 0.77% (n = 300,000);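 active means more than half of replicate wells show activity change below -50%, luminescence cut by over half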;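 further: luciferase reports HSF-1 transcriptional activity via heat shock element; 0% = median of DMSO wells and -100% = zero luminescence signal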
HSF1 activator: increases HSF-1 driven luciferase reporter signal; actives 1.7% (n = 300,000); AID 504408; activation, % at 9 µM; NIH3T3-HGL HSF-1 luciferase reporter, MG132, 8 h; 100% = twice DMSO control signal;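 active means mean replicate activation of at least 50% with a set share of replicates each reaching 50%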;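 further: 0% = median of the neutral control wells and 100% = twice that signal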
The depositor's hits bear a star; / = no result shown. Only some compounds are listed: those with a hit (about 4.6% of all), similar ones and a draw of the others.

SMILES	GAA850 FXN act	AHR activator	HSF1 inhib	HSF1 activator
O=C(Nc1ccccc1Cl)Oc1ccc2ccccc2c1	/	5	-7	0
COc1ccc(-c2[nH]c(-c3cccc(OC)c3)nc2SCC(=O)NC2CCCC2)cc1	-1	65*	1	-13
N#C/C(=C\c1cn(Cc2cccc(F)c2)c2ccccc12)C(=O)NCc1ccco1	4	2	43	68*
CN1CCN(c2ccccc2NC(=O)c2cccc([N+](=O)[O-])c2)CC1	2	21	-17	7
COC(=O)c1c(NC(=O)CN2CCC3(O)CCCCC3C2c2ccccc2OC)sc(C)c1C (centres undefined)	3	19	-1	12
COc1ccc(-c2cccc(NC(=O)c3ccc4c(c3)OCO4)c2)nn1	1	65*	-2	-3
COc1ccccc1NC(=O)c1cnc(Nc2ccccc2OC)c2ccccc12	1	73*	-3	1
CC(C)(C)C(=O)Nc1ccc(N=Nc2ccccc2)cc1	-11	-7	-78*	-80
O=C(Nc1ccc2c(c1)OCCO2)c1ccc(Cl)cc1	3	-2	9	27
COc1ccc(N2C(=O)CC(N3CCC(c4nc5ccccc5[nH]4)CC3)C2=O)cc1 (centres undefined)	2	-1	-8	19
CCCOc1ccccc1NC(=O)c1ccc([N+](=O)[O-])cc1	1	64*	1	14
CC(=O)Nc1ccc(S(=O)(=O)N2CCCCC2c2cccnc2)cc1 (centres undefined)	-1	0	-2	7
CCc1cc2c(N=Nc3c(O)[nH]c4ccccc34)ncnc2s1	2	23	-3	-8
CN1CCN(CC#Cc2ccccc2)CC1CCO (centres undefined)	0	2	3	1
CSc1nsc(SC)c1C(=O)Nc1ccc(Cl)cc1	1	58*	/	/
COc1ccccc1N1CCN(/N=C/C=C\c2ccco2)CC1	4	-2	55	80*
Cc1ccc(CSc2nnc(SCC(=O)N/N=C/c3c(C)nn(-c4ccccc4)c3C)s2)cc1	2	9	56	65*
O=C(Cc1ccccc1F)Nc1nc(-c2ccc(F)c(F)c2)cs1	5	-14	5	-7
CC(C)N1CCc2c(sc(NC(=O)c3ccc([N+](=O)[O-])o3)c2C(N)=O)C1	-5	5	64	110*
Cc1cc(N2C(=O)C(O)=C(C(=O)c3ccc(C)o3)C2c2cccc(Oc3ccccc3)c2)no1 (centres undefined)	2	4	0	-16
COc1ccc(OC)c(-c2cc(C(=O)Nc3cccc(Cl)c3)no2)c1	6	55*	0	-7
CC(C)C(=O)Nc1nnc(SCC(=O)Nc2ccc3c(c2)OCO3)s1	0	1	-3	7
COc1ccc(-c2csc(Nc3ncccc3C)n2)cc1OC	4	-7	1	16
Cn1cc(Br)c(C(=O)Nc2sc3c(c2C#N)CCC3)n1	2	2	12	-5
O=C(NCc1cccc(C(F)(F)F)c1)C1CCCN(c2cnccn2)C1 (centres undefined)	1	52*	3	-17
SMILES	GAA850 FXN act	AHR activator	HSF1 inhib	HSF1 activator
CSc1ccc(Cl)c(C(=O)OCC(=O)N(C)CCC#N)c1	1	2	19	59*
COc1ccccc1NC(=O)c1cc(-c2ccc(C)o2)nc2ccccc12	0	72*	-2	-13
C=CCSc1n[nH]c2nc3c(c(=O)n12)C1(CCCC1)Cc1ccccc1-3	-2	59*	/	/
CC1CCc2c(sc(NC(=O)CSc3nnc(-c4ccccc4)o3)c2C#N)C1 (centres undefined)	7	9	25	53*
Cc1ccc(S(=O)(=O)N/N=C\c2cn(-c3ccccc3)nc2-c2ccccc2)cc1	4	0	-3	-11
O=C(Cc1cccs1)N/N=C/C(Br)=C/c1ccccc1	5	4	85	106*
COc1ccc(C(O)c2nc(-c3cc(F)cc(F)c3)cs2)cc1 (centres undefined)	3	/	/	/
COC(=O)c1sc(S(=O)(=O)N2CC(C)OC(C)C2)c(C(=O)OC)c1C (centres undefined)	0	-1	/	/
O=C(Nc1ccccc1N1CCOCC1)c1ccc2ccccc2c1	1	25	7	5
O=C1CC(c2ccccc2Cl)C2=C(COC2=O)N1 (centres undefined)	-2	-1	-6	16
COc1ccccc1/C=C/C(=O)NCC(=O)N/N=C/c1cc(Br)ccc1OC	-2	45	22	59*
Cc1ccc(-c2cc(C(F)F)nc3sc4c(=O)[nH]cnc4c23)cc1	0	25	/	/
O=C(Nc1ccc2c(c1)OCCO2)c1ccc2ccccc2n1	4	52*	/	/
COC(=O)C(C)N(C(=O)c1ccc(Cl)cc1)c1c(C)cccc1C (centres undefined)	-1	1	1	5
CCOC(=O)c1ccc(NC(=O)COc2ccccc2CNCCc2ccccc2)cc1	-4	50*	5	32
CCCNC(=O)COc1ccc2c(=O)c(Oc3ccccc3F)coc2c1	-1	1	-70*	-77
O=C(Cc1sc(-c2ccccc2)nc1-c1ccccc1)Nc1ccccc1	0	-2	0	-17
COc1ccc(/C=C/C(=O)c2cc(F)ccc2OC(=O)c2ccccc2OC)cc1OC	4	/	64	69*
O=C1C(c2ccncc2)=C(O)c2ccccc21	1	-1	5	32
Cc1ccc2nc(SCC3CCCCO3)[nH]c2c1 (centres undefined)	-2	51*	5	16
O=C(Cc1sc(Nc2ccccc2)nc1-c1ccccc1)NCc1ccccc1	3	16	21	60*
O=C(N/N=C/c1cc2c(cc1Cl)OCO2)c1cccc(Br)c1	3	32	4	21
O=C(NCc1ccncc1)c1ccccc1Nc1ccc(SC(F)F)cc1	-2	13	5	13
COc1ccc(NC2=Nc3ccccc3N3C2=Nc2c(c(C)nn2-c2ccc(C)cc2)C3c2cccnc2)cc1 (centres undefined)	1	2	-81*	-86
COc1cc(/C=C2\SC(=S)N(Nc3ncc(C(F)(F)F)cc3Cl)C2=O)ccc1O	3	2	66	72*
SMILES	GAA850 FXN act	AHR activator	HSF1 inhib	HSF1 activator
Cc1ccc(N/C=C/C(=O)c2ccco2)c(O)c1	5	18	-1	-16
COc1ccc(-c2csc(NC(=O)CSc3n[nH]c(C)n3)n2)cc1	5	12	9	14
Cn1cc(C(=O)N/N=C/C=C/c2ccccc2)ccc1=O	2	9	-8	2
N#Cc1ccc(Cl)cc1NC(=O)CNCc1cccs1	2	34	25	65*
Cc1ccsc1C(=O)OCc1nc2ccccc2c(=O)[nH]1	1	56*	-3	-6
CC(C)(C)C1CCC(=NNC(=O)c2ccccc2-n2cccc2)CC1 (centres undefined)	3	70*	3	10
Cc1ccc(-c2cc(-c3ccc(C)cc3O)[nH]n2)cc1	2	68*	52	71*
Cc1ccc(-c2c(C#N)c(N)nc3c2CCCC3)s1	5	1	2	9

Screening data: PubChem BioAssay, several laboratories
